SMILES strings stand for the structures. The panel holds about 79,000 compounds, 15% with a hit somewhere; the sample as a whole holds those more often. Values without a mark were called inactive. Active and inactive are the calls of the source. No stated cut-off is given here; in the data, active means growth inhibition above about 70%; inactive means the rest.

The assay in a line: NCI Yeast Anticancer Drug Screen. Data for the rad14 strain (AID 159).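 Further: 0% = growth of vehicle-treated control cultures.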 Conditions: S. cerevisiae rad14 strain growth inhibition; at 33.0 µM; active compounds read high. An outline of the steps:
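Vehicle-treated cultures served as the baseline for growth inhibition of a DNA repair-mutant yeast strain exposed to each compound.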
In the case of `COc1ccc(NC(=O)CC2SC(=Nc3ccccc3C)NC2=O)c([N+](=O)[O-])c1` (centres undefined), the growth inhibition is 10%.
The value for `COc1cc(O)c2c(c1O)C(=O)c1cc(C)ncc1C2=O` was 91% (active); that for `CSc1nnc(SC)nn1` was 77% (active).
For `COc1cc(/C=C2\CCC/C(=C\c3ccc(O)c(OC)c3)C2=O)ccc1O` the value was 4%.
For `CN(C)CCNC(=O)c1cccc2cc([N+](=O)[O-])ccc12` the value was 80% (active); for `CCC(C)(C)c1ccc(Oc2cccc(C(=O)O)c2)cc1`, 54%; for `CCCCCCSc1ncnc2[nH]ncc12`, 5%.
As to `CC(=O)Nc1ccc(/C=C/[N+](=O)[O-])cc1`, the growth inhibition is 40%.
The value for `CCOC(=O)c1[nH]n(-c2ccccc2)c(=O)c1C=NC(=S)C(N)=S` was 95% (active); that for `CCCC(O)C1CC(C(C)C)CCC1C` (centres undefined) was 17%; that for `O=[n+]1c2ccccc2n([O-])c2cc(Br)ccc21` was 100% (active).
For `CN(C)CCNC(=O)c1cccc2c1Oc1c(cccc1[N+](=O)[O-])O2` the value was -8%; for `Nc1ncc(-c2ccc(Br)cc2)s1`, 93% (active).
The value for `Cc1cc2cc3cc(C)c(N)cc3nc2cc1N` was 70% (active).
For the molecule `CC12C(=O)OC(=O)C(c3ccccc31)c1ccccc12`, the growth inhibition was 2%.
For `c1ccc2c(OCC3CO3)cccc2c1` (centres undefined) the value was 17%.
For `CCOC(=N)c1ccc(O)c(OC)c1` the value was -4%.
For `Nc1cc(N)c(N=Nc2cccc3c(S(=O)(=O)O)cccc23)cc1N=Nc1cc([N+](=O)[O-])ccc1O`, the growth inhibition was -18%.
With `COC(=O)Oc1cc(Cl)c(Cl)cc1Cl`, the growth inhibition was 5%.

(Values after PubChem BioAssay (NCI).)
